# Test results: PubChem BioAssay (Tox21)
# Results filed as inconclusive are left out. Calls of active or inactive are those of the source. Calls follow the shape of the dose curve; as a rule, active = well fitted cell-killing curve with a large enough effect in the repeat runs; inconclusive = weak or mixed curves, or effect the other way; inactive = no such curve, though single readings can be large or run the other way.
# Assay: qHTS assay for identifying genotoxic compounds that show differential cytotoxicity against isogenic chicken DT40 cell lines with known DNA damage response pathways - wild type cell line (AID 743012); also: nearly all actives have a fitted effect of over 60% in size
# Details: DT40 wild type chicken cells viability, CellTiter-Glo, 40 h; series mostly up to 68.4 µM; activity change, negative = cytotoxicity: at the top concentration
# Method in brief: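 Cells (DT40 wild type, 300/well) are treated with DMSO-dissolved compounds after a ~0.5 h pre-incubation and kept 40 h at 37 C/5% CO2. Viability is then measured by CellTiter-Glo luminescence following 30 min at room temperature.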
# % is scaled to controls: 0 for no effect and ±100 for the full control effect; potency is read from the fitted curve at half-maximal effect.
Compound,"activity change, negative = cytotoxicity",Potency
CCCC[C@H]1CN(CC2CCOCC2)C(=O)OC12CCN(C1(C)CCN(C(=O)c3c(C)ncnc3C)CC1)CC2,2.42% (inactive),
O=C(O)COC(=O)Cc1ccccc1Nc1c(Cl)cccc1Cl,5.2% [at 31.4 µM] (inactive),
Cc1cc(C)c(S(=O)(=O)O)cc1N=Nc1cc(S(=O)(=O)O)c2ccccc2c1O,-13.5% (inactive),
CN1CCC(OC(c2ccccc2)c2ccccc2)CC1,,11.4 µM (active)
c1ccc(OCc2ccc(CCCN3CCOCC3)cc2)cc1,,0.531 µM (active)
N#Cc1c(F)cccc1F,11.8% (inactive),
NC(N)=NN=C(/C=C/c1ccc([N+](=O)[O-])o1)/C=C/c1ccc([N+](=O)[O-])o1,,1.5 µM (active)
Cc1ccccn1,-18.6% (inactive),
NC1CCN(c2nc3c(cc2F)c(=O)c(C(=O)O)cn3-c2ccc(F)cc2F)C1 (stereo not drawn),,10.6 µM (active)
CCCCCCOC(=O)CCC,0.429% (inactive),
COc1cc(C(C)(C)C)c(O)c(C(C)(C)C)c1,,38.6 µM (active)
CC(C)c1cccc(C(C)C)c1NC(=O)NS(=O)(=O)c1cc(C(C)(C)O)co1,18.1% (inactive),
O=C(O)C(c1ccc(Cl)cc1)c1ccc(Cl)cc1,-3.77% (inactive),
COCCCCCCCCOCCC[Si](C)(O[Si](C)(C)C)O[Si](C)(C)C,,5.45 µM (active)
CC(Cc1cccc(C(F)(F)F)c1)NCCOC(=O)c1ccccc1 (stereo not drawn),,18.8 µM (active)
O=C(/C=C/c1ccc(O)c(O)c1)O[C@@H]1C[C@](O)(C(=O)O)C[C@@H](O)[C@H]1O,-1.33% [at 95 µM] (inactive),
NC[C@H]1O[C@H](O[C@H]2[C@H](O)[C@@H](O[C@H]3O[C@H](CO)[C@@H](O)[C@H](N)[C@H]3O)[C@H](N)C[C@@H]2N)[C@H](O)[C@@H](O)[C@@H]1O,,inactive

Compound,"activity change, negative = cytotoxicity",Potency
CC(C)(C)c1cc(O)c(C(C)(C)C)cc1O,,12.2 µM (active)
CCOC(=O)[C@H](CCc1ccccc1)N[C@H]1CCc2ccccc2N(CC(=O)O)C1=O,,11.9 µM (active)
C=C(C)C(=O)OCCN(C)C,-5.6% [at 95 µM] (inactive),
S=C(S)NCCNC(=S)S,-7.44% (inactive),
Cc1ccc(C(C)c2ccc(C)c(C)c2)cc1C,-16.4% (inactive),
CCCCOC(=O)/C=C\C(=O)OCCCC,13.7% [at 95 µM] (inactive),
O=C(O)Cc1cc(I)c(Oc2ccc(O)c(I)c2)c(I)c1,,inactive
CN1CCC(=C2c3ccccc3C=Cc3ccccc32)CC1,,7.5 µM (active)
N[C@H]1C(O)O[C@H](CO)[C@H](O)[C@@H]1O (stereo partly drawn),11.6% (inactive),
CC1CCc2cc(F)cc3c(=O)c(C(=O)O)cn1c23 (stereo not drawn),13.2% (inactive),
CN(c1nccc(=O)[nH]1)C1CCN(c2nc3ccccc3n2Cc2ccc(F)cc2)CC1,-1.19% (inactive),
Cc1cccc(C(C)(C)C)c1O,0.567% (inactive),
C=Cc1c(C)c2cc3[nH]c(cc4nc(cc5nc(cc1[nH]2)C(C)=C5CCC(=O)O)C(CCC(=O)O)=C4C)c(C)c3C=C,0.0115% (inactive),
CCCCCC/C=C/C=O,-14.8% (inactive),
NC(=S)N/N=C/c1cccnc1,20.6% (inactive),
Nc1nc(N)c2nc(CNc3ccc(C(=O)N[C@@H](CCC(=O)O)C(=O)O)cc3)cnc2n1,,11.9 µM (active)
CCOc1cc(OCC)c(C(=O)CCC(=O)O)cc1OCC,-4.16% (inactive),

# Assay: qHTS assay for identifying genotoxic compounds that show differential cytotoxicity against isogenic chicken DT40 cell lines with known DNA damage response pathways - Rev3 mutant cell line (AID 743014); also: nearly all actives have a fitted effect of over 55% in size
# Details: chicken DT40 Rev3-/- viability, CellTiter-Glo, 40 h; series mostly up to 68.4 µM; activity, negative = cytotoxicity: at the top concentration
Compound,"activity, negative = cytotoxicity",Potency
OCCC1CCCCN1 (stereo not drawn),-7.28% [at 95 µM] (inactive),
CCCC[C@H]1CN(CC2CCOCC2)C(=O)OC12CCN(C1(C)CCN(C(=O)c3c(C)ncnc3C)CC1)CC2,16.4% (inactive),
Cc1cc(C)c(S(=O)(=O)O)cc1N=Nc1cc(S(=O)(=O)O)c2ccccc2c1O,-16.3% (inactive),
c1ccc(OCc2ccc(CCCN3CCOCC3)cc2)cc1,,0.168 µM (active)
N#Cc1c(F)cccc1F,5.65% (inactive),
NC(N)=NN=C(/C=C/c1ccc([N+](=O)[O-])o1)/C=C/c1ccc([N+](=O)[O-])o1,,0.75 µM (active)
Cc1ccccn1,,inactive
NC1CCN(c2nc3c(cc2F)c(=O)c(C(=O)O)cn3-c2ccc(F)cc2F)C1 (stereo not drawn),,13.3 µM (active)
COc1cc(C(C)(C)C)c(O)c(C(C)(C)C)c1,,27.3 µM (active)
CC(C)c1cccc(C(C)C)c1NC(=O)NS(=O)(=O)c1cc(C(C)(C)O)co1,-4.32% (inactive),
COCCCCCCCCOCCC[Si](C)(O[Si](C)(C)C)O[Si](C)(C)C,,6.11 µM (active)
CC(Cc1cccc(C(F)(F)F)c1)NCCOC(=O)c1ccccc1 (stereo not drawn),,23.7 µM (active)
O=C(/C=C/c1ccc(O)c(O)c1)O[C@@H]1C[C@](O)(C(=O)O)C[C@@H](O)[C@H]1O,13.7% [at 95 µM] (inactive),
NC[C@H]1O[C@H](O[C@H]2[C@H](O)[C@@H](O[C@H]3O[C@H](CO)[C@@H](O)[C@H](N)[C@H]3O)[C@H](N)C[C@@H]2N)[C@H](O)[C@@H](O)[C@@H]1O,-0.199% [at 31.4 µM] (inactive),
CCOC(=O)[C@H](CCc1ccccc1)N[C@H]1CCc2ccccc2N(CC(=O)O)C1=O,,23.7 µM (active)
C=C(C)C(=O)OCCN(C)C,13% [at 95 µM] (inactive),
S=C(S)NCCNC(=S)S,1.16% (inactive),
Cc1ccc(C(C)c2ccc(C)c(C)c2)cc1C,5.14% (inactive),
CCCCOC(=O)/C=C\C(=O)OCCCC,4.76% [at 95 µM] (inactive),
CC(C)(C)C1CCCCC1O (stereo not drawn),-15.1% (inactive),
O=C(O)Cc1cc(I)c(Oc2ccc(O)c(I)c2)c(I)c1,-5.91% (inactive),
CN1CCC(=C2c3ccccc3C=Cc3ccccc32)CC1,,10.6 µM (active)
CC1CCc2cc(F)cc3c(=O)c(C(=O)O)cn1c23 (stereo not drawn),16.2% (inactive),
CN(c1nccc(=O)[nH]1)C1CCN(c2nc3ccccc3n2Cc2ccc(F)cc2)CC1,13.8% (inactive),
Cc1cccc(C(C)(C)C)c1O,-3.99% (inactive),
C=Cc1c(C)c2cc3[nH]c(cc4nc(cc5nc(cc1[nH]2)C(C)=C5CCC(=O)O)C(CCC(=O)O)=C4C)c(C)c3C=C,11% (inactive),
CCCCCC/C=C/C=O,-1.41% (inactive),
NC(=S)N/N=C/c1cccnc1,8.89% (inactive),
Nc1nc(N)c2nc(CNc3ccc(C(=O)N[C@@H](CCC(=O)O)C(=O)O)cc3)cnc2n1,,13.3 µM (active)
